40 compounds from ChEMBL document CHEMBL3988442, “University of Dundee, Small-Polar-MMV Screening Library” (2021) can be followed below.

One assay deals with T1, Aspartate--tRNA(Asp/Asn) ligase (Mycobacterium tuberculosis (strain ATCC 25618 / H37Rv)) (UniProt P9WFW3).
T1 sequence (whole entry): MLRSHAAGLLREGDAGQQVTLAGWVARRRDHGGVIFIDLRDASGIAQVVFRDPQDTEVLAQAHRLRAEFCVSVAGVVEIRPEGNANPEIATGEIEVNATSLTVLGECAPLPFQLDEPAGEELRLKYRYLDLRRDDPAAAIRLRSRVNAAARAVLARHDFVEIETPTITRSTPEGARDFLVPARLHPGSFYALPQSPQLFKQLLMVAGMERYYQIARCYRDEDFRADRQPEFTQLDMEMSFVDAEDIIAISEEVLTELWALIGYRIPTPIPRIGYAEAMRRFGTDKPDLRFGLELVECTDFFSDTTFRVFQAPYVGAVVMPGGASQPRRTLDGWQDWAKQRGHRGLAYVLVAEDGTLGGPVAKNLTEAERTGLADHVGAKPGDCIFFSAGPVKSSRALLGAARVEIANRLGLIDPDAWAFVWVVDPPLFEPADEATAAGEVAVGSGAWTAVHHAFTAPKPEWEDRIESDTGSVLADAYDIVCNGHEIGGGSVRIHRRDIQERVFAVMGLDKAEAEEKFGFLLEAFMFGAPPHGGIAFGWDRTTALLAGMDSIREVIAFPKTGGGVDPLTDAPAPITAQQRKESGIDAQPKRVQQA
Kind of assay: Assay for Asp RNA synthetase-1 from Mycobacterium tuberculosis. The class given is functional. Further details: scale not given: direction of the effect not stated beside the values. The conditions noted are these: 30 µM.
For the compound `CN(C)CC(=O)N1C[C@@H]2CC[C@H](Oc3ccccc3Cl)[C@@H]2C1`, the Percent Effect turned out to be 1.77%.
As for `CC(C)c1nnc2n1CCN(C(=O)c1ccc(OCC(N)=O)cc1)C2`, the Percent Effect was -5.82%.
As for `CCN1CCN(S(=O)(=O)c2cc(C)c(Cl)cc2Cl)CC1`, the Percent Effect was -2.59%.
On to `CC(C)(C)NC(=O)C1CSCN1S(=O)(=O)c1ccc(F)cc1` (stereo not given), for which the Percent Effect was determined as 5.02%.
Regarding `O=C(CCCn1cncn1)NC1(c2ccccc2)CCC1`, the Percent Effect came out at 10.9%.
`CC(=O)N1CCC2(CCCN(Cc3ccc(Cl)c(C(F)(F)F)c3)C2)C1` (stereo not given): the Percent Effect is 6.54%.
For the compound `Cn1cc(CN2CC[C@H](O)[C@@H]2Cc2ccncc2)cn1`, the Percent Effect is -1.6%.
Turning to `Cn1cc(C[C@H]2[C@H](O)CCN2CC2CC2)cn1`, the Percent Effect was -0.168%.
For `O=C1CCC2(CCN(Cc3ccc(F)cc3)CC2)N1Cc1ccccc1`, the Percent Effect was -0.182%.
In the case of `Cc1ccsc1CN(C)C(=O)Cn1nc(-c2ccc(F)cc2)oc1=O`, the Percent Effect came to 10.3%.
`Cc1noc2ncc(C(=O)N3CCCC3c3cnn(C)c3)cc12` (stereo not given): the Percent Effect came to 3.4%.
Regarding `COc1cnc(C2(O)CCN(C(=O)c3cccnc3)CC2)c(OC)n1`, the Percent Effect turned out to be 0.313%.
For `CCc1nc(C)c(C(=O)NCCNc2ncccn2)s1`, the Percent Effect was 0.562%.
In the case of `Cn1cc(NC(=O)N2CCC(NS(C)(=O)=O)CC2)ccc1=O`, the Percent Effect came out at 57.4%.
On the same count and under the same terms, next, `CC1CCN(c2ncc3c(n2)CN(c2ccc4c(c2)OCO4)C3=O)CC1`: 10.8%; `Cc1cccc(-c2ccc(C(=O)NCC3CCOC3)c(=O)[nH]2)c1` (stereo not given): 7.65%; `CCC1=N[C@@]2(CC[C@@H]3CN(C(=O)NCC(C)C)C[C@@H]32)C(=O)N1CC(C)C`: 4.11%.
Turning to `Cc1nn(C)c(C)c1CC(=O)N1CCCC(n2cccn2)C1` (stereo not given), the Percent Effect was -4.75%.
Turning to `COc1ccc(CN2CC[C@@H](O)[C@@H]2Cc2ccccc2)cc1`, the Percent Effect was -0.406%.
For the compound `CC(C)c1cc(NCC(C)N2CCCC2)n2nccc2n1` (stereo not given), the Percent Effect came out at 1.77%.
On the same count and under the same terms, next, `CC(C)=CCN1CCOC(Cn2nc(C)cc2C)C1` (stereo not given): -3.08%; `CCOc1ccc(NC(=O)NCc2csc(NC)n2)cc1C`: -0.262%; `Cc1cc(NS(=O)(=O)c2ccccc2F)ccc1-n1cccc1C(=O)O`: 6.98%.
Still for that read-out and setting: next, `Cc1ccccc1CNC(=O)CN1CCN(Cc2nccn2C)CC1`: 8.88%; `COC(=O)c1cc(OCC2CCC2)cc(C(=O)N[C@@H]2CNCC[C@H]2O)c1`: 6.47%; `Cn1c(CN2CCN(CC3CC3)CC2)nnc1C1CCC1`: 8.05%.
The same measure, in the same setting: in the case of `O=C(NCC1CC1)[C@H]1C[C@@H]2CN(S(=O)(=O)Cc3ccccc3)C[C@H]1O2` it was 4.1%; in that of `CCNC(=O)C1CCN(Cc2csc(-c3ccc(C)o3)n2)CC1`, 6.68%; in that of `O=C(c1ccco1)N1CC[C@H]2[C@H]1CCN2CC1CCOCC1`, 1.99%.
For the compound `Cc1cnn(CC2CN(Cc3cccc(OCC(N)=O)c3)CCO2)c1` (stereo not given), the Percent Effect is -5.07%.
Turning to `Cc1cc(CN(C)C(=O)c2ccc(F)cc2Br)no1`, the Percent Effect amounted to 0.189%.
Regarding `COCC(=O)N1CCC2(CC1)CC(CC(=O)NC1CC1)c1ccccc12` (stereo not given), the Percent Effect is -1.39%.
Consider `COCCC(=O)N1CC[C@@H](N(C)C)[C@@H]1Cc1ccccc1`, for which the Percent Effect is -3.16%.
With `c1ccc(Cn2cccn2)c(CNCC2CNc3ccnn3C2)c1` (stereo not given), the Percent Effect was found to be 1.88%.
In the case of `CCC1CN(C(=O)Nc2cnc3c(cnn3C(C)C)c2)CCO1` (stereo not given), the Percent Effect amounted to 0.932%.
Turning to `CC(C)(C)c1cnc(CN2CCC(c3ccnn3CCO)CC2)o1`, the Percent Effect was -2.6%.
With `CCCN1C(=O)CC(N2CCN(c3ccc(F)cc3)CC2)C1=O` (stereo not given), the Percent Effect was found to be 5.99%.
`Cc1ncc(CNC2CCCN(Cc3noc(C4CC4)n3)C2)s1` (stereo not given): the Percent Effect is -4.12%.
Regarding `CCn1c(C2CCCN(Cc3nccn3CCOC)C2)nn(C)c1=O` (stereo not given), the Percent Effect worked out at 4.25%.
Consider `CCOc1ncccc1C(=O)N(C)Cc1ncc(C)c(OC)c1C`, for which the Percent Effect is -0.375%.

For another assay, the target named is Shiga toxin 2 (Escherichia coli O157:H7) (UniProt P09385+P09386). In words: E. coli 0.157:H7 Shiga Toxin SOP - stx2 screening assay. The class given is functional. Set-up: scale not given: direction of the effect not stated beside the values. The conditions noted are these: 30 µM.
As for `CN(C)CC(=O)N1C[C@@H]2CC[C@H](Oc3ccccc3Cl)[C@@H]2C1`, the Percent Effect came to 12.4%.
`CC(C)c1nnc2n1CCN(C(=O)c1ccc(OCC(N)=O)cc1)C2`: the Percent Effect is -6.36%.
In the case of `CCN1CCN(S(=O)(=O)c2cc(C)c(Cl)cc2Cl)CC1`, the Percent Effect was -47.6%.
On to `CC(C)(C)NC(=O)C1CSCN1S(=O)(=O)c1ccc(F)cc1` (stereo not given), for which the Percent Effect came to 1.58%.
Still for that read-out and setting: next, `O=C(CCCn1cncn1)NC1(c2ccccc2)CCC1`: -17.7%; `CC(=O)N1CCC2(CCCN(Cc3ccc(Cl)c(C(F)(F)F)c3)C2)C1` (stereo not given): 4.87%; `Cn1cc(CN2CC[C@H](O)[C@@H]2Cc2ccncc2)cn1`: -6.08%.
Regarding `Cn1cc(C[C@H]2[C@H](O)CCN2CC2CC2)cn1`, the Percent Effect turned out to be 2.72%.
Turning to `O=C1CCC2(CCN(Cc3ccc(F)cc3)CC2)N1Cc1ccccc1`, the Percent Effect turned out to be 6.77%.
Consider `Cc1ccsc1CN(C)C(=O)Cn1nc(-c2ccc(F)cc2)oc1=O`, for which the Percent Effect is -7.45%.
On the same count and under the same terms, in the case of `Cc1noc2ncc(C(=O)N3CCCC3c3cnn(C)c3)cc12` (stereo not given) it was -3.42%.
On to `COc1cnc(C2(O)CCN(C(=O)c3cccnc3)CC2)c(OC)n1`, for which the Percent Effect worked out at 17.2%.
With `CCc1nc(C)c(C(=O)NCCNc2ncccn2)s1`, the Percent Effect came out at 30.3%.
Same read-out and setting: in the case of `Cn1cc(NC(=O)N2CCC(NS(C)(=O)=O)CC2)ccc1=O` it was -31.1%; in that of `CC1CCN(c2ncc3c(n2)CN(c2ccc4c(c2)OCO4)C3=O)CC1`, -21.4%; in that of `Cc1cccc(-c2ccc(C(=O)NCC3CCOC3)c(=O)[nH]2)c1` (stereo not given), 15.2%.
Take `CCC1=N[C@@]2(CC[C@@H]3CN(C(=O)NCC(C)C)C[C@@H]32)C(=O)N1CC(C)C`: the Percent Effect was -9.55%.
Turning to `Cc1nn(C)c(C)c1CC(=O)N1CCCC(n2cccn2)C1` (stereo not given), the Percent Effect was 20.6%.
Regarding `COc1ccc(CN2CC[C@@H](O)[C@@H]2Cc2ccccc2)cc1`, the Percent Effect is -47%.
For the compound `CC(C)c1cc(NCC(C)N2CCCC2)n2nccc2n1` (stereo not given), the Percent Effect is -11.9%.
`CC(C)=CCN1CCOC(Cn2nc(C)cc2C)C1` (stereo not given): the Percent Effect was 24.4%.
Turning to `CCOc1ccc(NC(=O)NCc2csc(NC)n2)cc1C`, the Percent Effect was -26.6%.
On the same count and under the same terms, next, `Cc1cc(NS(=O)(=O)c2ccccc2F)ccc1-n1cccc1C(=O)O`: 0.354%.
Consider `Cc1ccccc1CNC(=O)CN1CCN(Cc2nccn2C)CC1`, for which the Percent Effect was found to be 6.67%.
On the same count and under the same terms, in the case of `COC(=O)c1cc(OCC2CCC2)cc(C(=O)N[C@@H]2CNCC[C@H]2O)c1` it was -42.6%; in that of `Cn1c(CN2CCN(CC3CC3)CC2)nnc1C1CCC1`, -37.5%.
Turning to `O=C(NCC1CC1)[C@H]1C[C@@H]2CN(S(=O)(=O)Cc3ccccc3)C[C@H]1O2`, the Percent Effect was -14.6%.
Same read-out and setting: next, `CCNC(=O)C1CCN(Cc2csc(-c3ccc(C)o3)n2)CC1`: -30.3%; `O=C(c1ccco1)N1CC[C@H]2[C@H]1CCN2CC1CCOCC1`: -28%; `Cc1cnn(CC2CN(Cc3cccc(OCC(N)=O)c3)CCO2)c1` (stereo not given): 8.76%.
Turning to `Cc1cc(CN(C)C(=O)c2ccc(F)cc2Br)no1`, the Percent Effect was -57%.
For the compound `COCC(=O)N1CCC2(CC1)CC(CC(=O)NC1CC1)c1ccccc12` (stereo not given), the Percent Effect came to 9.56%.
`COCCC(=O)N1CC[C@@H](N(C)C)[C@@H]1Cc1ccccc1`: the Percent Effect came to 2.6%.
Still for that read-out and setting: in the case of `c1ccc(Cn2cccn2)c(CNCC2CNc3ccnn3C2)c1` (stereo not given) it was -40.7%; in that of `CCC1CN(C(=O)Nc2cnc3c(cnn3C(C)C)c2)CCO1` (stereo not given), 13.4%; in that of `CC(C)(C)c1cnc(CN2CCC(c3ccnn3CCO)CC2)o1`, -1.72%.
As for `CCCN1C(=O)CC(N2CCN(c3ccc(F)cc3)CC2)C1=O` (stereo not given), the Percent Effect is -15.7%.
Consider `Cc1ncc(CNC2CCCN(Cc3noc(C4CC4)n3)C2)s1` (stereo not given), for which the Percent Effect worked out at 28.2%.
As for `CCn1c(C2CCCN(Cc3nccn3CCOC)C2)nn(C)c1=O` (stereo not given), the Percent Effect worked out at 5.34%.
Turning to `CCOc1ncccc1C(=O)N(C)Cc1ncc(C)c(OC)c1C`, the Percent Effect turned out to be 19.7%.
